Structures are written as SMILES. For some assays here: Potency and affinity values are given separately.

Parameters in all cases: scale not given: direction of the effect not stated beside the values
Assay [1] deals with Protein translocase subunit SecA (Escherichia coli (strain K12)) (UniProt P10408). In words: Assay to Identify E. coli SecA ATPase Inhibitors. Format: functional. Conditions: 30 µM.
The target in assay [2] is T1, Ubiquitin-activating enzyme e1, putative (Leishmania donovani (strain BPK282A1)) (UniProt E9BSI1).
T1 sequence (whole entry): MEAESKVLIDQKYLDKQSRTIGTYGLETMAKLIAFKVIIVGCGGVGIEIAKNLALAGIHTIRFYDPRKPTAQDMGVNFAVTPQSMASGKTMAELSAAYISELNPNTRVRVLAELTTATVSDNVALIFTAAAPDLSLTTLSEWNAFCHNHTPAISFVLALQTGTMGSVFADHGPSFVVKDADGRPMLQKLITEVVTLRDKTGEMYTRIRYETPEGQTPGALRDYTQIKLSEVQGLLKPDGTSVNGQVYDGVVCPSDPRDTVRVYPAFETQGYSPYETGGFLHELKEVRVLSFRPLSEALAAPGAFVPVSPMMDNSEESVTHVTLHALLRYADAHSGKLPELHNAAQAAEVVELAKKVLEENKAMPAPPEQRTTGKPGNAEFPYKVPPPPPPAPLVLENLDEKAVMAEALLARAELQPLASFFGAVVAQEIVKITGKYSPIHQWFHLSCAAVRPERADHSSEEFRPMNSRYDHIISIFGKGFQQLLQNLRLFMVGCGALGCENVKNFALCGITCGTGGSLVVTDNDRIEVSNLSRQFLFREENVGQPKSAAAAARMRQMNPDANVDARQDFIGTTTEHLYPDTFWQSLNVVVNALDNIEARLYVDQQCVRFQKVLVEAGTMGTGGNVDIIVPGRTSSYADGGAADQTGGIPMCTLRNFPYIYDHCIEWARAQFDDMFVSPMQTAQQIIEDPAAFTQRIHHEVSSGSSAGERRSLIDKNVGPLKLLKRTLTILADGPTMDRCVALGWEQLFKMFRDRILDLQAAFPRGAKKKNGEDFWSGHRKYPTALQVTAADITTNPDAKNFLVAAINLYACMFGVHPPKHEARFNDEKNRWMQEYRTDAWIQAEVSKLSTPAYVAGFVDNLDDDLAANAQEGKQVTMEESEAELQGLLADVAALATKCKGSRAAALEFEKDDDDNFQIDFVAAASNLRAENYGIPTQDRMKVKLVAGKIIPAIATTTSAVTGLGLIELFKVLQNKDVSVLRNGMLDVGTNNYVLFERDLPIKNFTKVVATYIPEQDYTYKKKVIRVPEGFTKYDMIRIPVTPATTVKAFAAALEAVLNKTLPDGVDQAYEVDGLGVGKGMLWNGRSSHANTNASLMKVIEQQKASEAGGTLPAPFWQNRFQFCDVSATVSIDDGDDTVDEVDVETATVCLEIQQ
In words: Leishmania donovani Ubiquitin Activating Enzyme (LdE1). The class given is functional. The settings on record: 30 µM.

Assay [3] concerns the target AMP-activated protein kinase, AMPK (Homo sapiens) (UniProt P54646+O43741+P54619+Q9UGJ0+Q9Y478+Q13131+Q9UGI9). In words: AMP-dependent Kinase enzyme assay. An in vitro enzyme assay that detects ADP turnover that is directly proportional to AMPK activity. This uses naive AMPK that is activated during the assay with MK-8722. Conditions: 30 µM. The class given is functional.

In assay [4] the target is Sialic acid-binding Ig-like lectin 9 (Homo sapiens) (UniProt Q9Y336). The assay is described as follows: Hs-Siglec9 ALPHAscreen SOP 20170721. Conditions: 10 µM.
Sialic acid-binding Ig-like lectin 9 (Homo sapiens), sequence (Q9Y336 whole entry): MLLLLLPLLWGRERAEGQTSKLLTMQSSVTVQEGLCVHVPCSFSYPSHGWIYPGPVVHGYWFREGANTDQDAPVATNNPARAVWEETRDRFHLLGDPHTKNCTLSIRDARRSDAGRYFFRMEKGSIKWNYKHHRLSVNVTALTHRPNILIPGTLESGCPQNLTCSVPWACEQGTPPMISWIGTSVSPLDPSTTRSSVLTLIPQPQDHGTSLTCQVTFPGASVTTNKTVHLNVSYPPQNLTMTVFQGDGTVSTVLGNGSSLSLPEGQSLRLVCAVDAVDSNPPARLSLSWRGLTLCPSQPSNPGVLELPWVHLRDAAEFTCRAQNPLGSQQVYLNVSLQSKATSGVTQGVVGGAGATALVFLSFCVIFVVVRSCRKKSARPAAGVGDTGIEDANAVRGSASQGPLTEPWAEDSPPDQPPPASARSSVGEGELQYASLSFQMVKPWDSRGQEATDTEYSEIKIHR
The next assay deals with Trypanosoma cruzi. In words: Trypanosoma cruzi phosphomannomutase and mannose-1-phosphate guanylyltransferase assay. The settings on record: 10 µM. The class given is functional.
Assay [5] concerns the target T2, Arginase-2, mitochondrial (Homo sapiens) (UniProt P78540).
T2 sequence (whole entry): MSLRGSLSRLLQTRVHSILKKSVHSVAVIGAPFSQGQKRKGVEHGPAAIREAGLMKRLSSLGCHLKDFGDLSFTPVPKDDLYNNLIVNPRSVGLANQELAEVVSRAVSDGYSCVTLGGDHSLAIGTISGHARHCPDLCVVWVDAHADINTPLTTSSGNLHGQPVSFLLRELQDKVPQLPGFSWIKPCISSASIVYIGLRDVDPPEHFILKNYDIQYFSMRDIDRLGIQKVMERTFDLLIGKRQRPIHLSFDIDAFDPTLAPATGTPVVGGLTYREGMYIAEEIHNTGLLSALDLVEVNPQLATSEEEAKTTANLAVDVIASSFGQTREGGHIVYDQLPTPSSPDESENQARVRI
In words: in vitro enzyme assay to detect the production of urea directly proportional to the activity of Arginase II. Further: in the data most compounds retested in dose-response had high values. The class given is functional. The settings on record: 33.3 µM.

Assay [6] has as its target T3, Proteasome subunit beta (Trypanosoma cruzi) (UniProt O96673).
T3 sequence (whole entry): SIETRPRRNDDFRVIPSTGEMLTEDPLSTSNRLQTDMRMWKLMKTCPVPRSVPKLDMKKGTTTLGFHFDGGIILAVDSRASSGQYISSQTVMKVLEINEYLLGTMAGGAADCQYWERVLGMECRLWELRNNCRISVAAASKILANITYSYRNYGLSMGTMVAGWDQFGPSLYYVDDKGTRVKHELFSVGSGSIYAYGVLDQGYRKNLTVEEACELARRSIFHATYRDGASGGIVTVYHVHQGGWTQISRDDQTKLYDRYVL
In words: Trypanosoma cruzi proteasome chymotrypsin-like activity (TcProtChymo) assay. Further: in the data most compounds retested in dose-response had high values. The class given is functional. The settings on record: 9.37 µM.

The next assay is filed under the species Homo sapiens. The assay is described as follows: To identify inhibition of the IFN signalling (Jak-Stat) pathway via expression of an eGFP reporter gene under the control of an IFN-stimulated response element (ISRE) containing MxA promoter. Conditions: 30 µM. The class given is functional.
Assay [7] deals with T4, Tyrosyl-tRNA synthetase, putative (Trypanosoma cruzi (strain CL Brener)) (UniProt Q4DSP6).
T4 sequence (whole entry): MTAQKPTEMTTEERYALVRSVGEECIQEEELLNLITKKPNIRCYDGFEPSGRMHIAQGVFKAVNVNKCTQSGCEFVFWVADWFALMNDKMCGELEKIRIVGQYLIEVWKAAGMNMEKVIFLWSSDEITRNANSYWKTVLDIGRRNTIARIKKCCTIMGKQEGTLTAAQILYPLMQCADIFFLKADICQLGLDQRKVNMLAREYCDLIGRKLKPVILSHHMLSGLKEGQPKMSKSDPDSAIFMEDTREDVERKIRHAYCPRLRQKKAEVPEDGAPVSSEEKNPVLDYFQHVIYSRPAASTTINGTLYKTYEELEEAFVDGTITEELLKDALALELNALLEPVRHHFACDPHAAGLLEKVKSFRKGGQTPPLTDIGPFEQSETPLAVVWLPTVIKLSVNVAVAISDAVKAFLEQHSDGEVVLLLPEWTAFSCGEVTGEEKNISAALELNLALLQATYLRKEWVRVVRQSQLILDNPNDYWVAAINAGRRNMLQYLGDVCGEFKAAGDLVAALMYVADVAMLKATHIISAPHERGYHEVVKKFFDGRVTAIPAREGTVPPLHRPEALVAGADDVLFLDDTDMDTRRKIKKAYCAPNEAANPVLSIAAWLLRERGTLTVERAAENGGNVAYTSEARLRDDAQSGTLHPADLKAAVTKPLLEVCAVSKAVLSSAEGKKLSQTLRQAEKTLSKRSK
The assay is described as follows: Trypanosoma cruzi tyrosyl tRNA synthetase (TcYRS) _High Tyrosine SOP. Further: in the data most compounds retested in dose-response had high values. The class given is functional. Conditions: 30 µM.

Assay [8] addresses T4, Tyrosyl-tRNA synthetase, putative (Trypanosoma cruzi (strain CL Brener)). The assay is described as follows: Trypanosoma cruzi tyrosyl tRNA synthetase (TcYRS) SOP. Format: functional. Conditions: 30 µM.
Assay [9] has as its target Chromo domain-containing protein 1 (Saccharomyces cerevisiae (strain ATCC 204508 / S288c) (Baker's yeast)) (UniProt P32657). In words: ScCHD-1 Enzyme Inhibition Assay. Further: in the data most compounds retested in dose-response had high values. Format: functional. The settings on record: 30 µM.

Chromo domain-containing protein 1 (Saccharomyces cerevisiae (strain ATCC 204508 / S288c) (Baker's yeast)), sequence (P32657 whole entry, the tested form may be a part): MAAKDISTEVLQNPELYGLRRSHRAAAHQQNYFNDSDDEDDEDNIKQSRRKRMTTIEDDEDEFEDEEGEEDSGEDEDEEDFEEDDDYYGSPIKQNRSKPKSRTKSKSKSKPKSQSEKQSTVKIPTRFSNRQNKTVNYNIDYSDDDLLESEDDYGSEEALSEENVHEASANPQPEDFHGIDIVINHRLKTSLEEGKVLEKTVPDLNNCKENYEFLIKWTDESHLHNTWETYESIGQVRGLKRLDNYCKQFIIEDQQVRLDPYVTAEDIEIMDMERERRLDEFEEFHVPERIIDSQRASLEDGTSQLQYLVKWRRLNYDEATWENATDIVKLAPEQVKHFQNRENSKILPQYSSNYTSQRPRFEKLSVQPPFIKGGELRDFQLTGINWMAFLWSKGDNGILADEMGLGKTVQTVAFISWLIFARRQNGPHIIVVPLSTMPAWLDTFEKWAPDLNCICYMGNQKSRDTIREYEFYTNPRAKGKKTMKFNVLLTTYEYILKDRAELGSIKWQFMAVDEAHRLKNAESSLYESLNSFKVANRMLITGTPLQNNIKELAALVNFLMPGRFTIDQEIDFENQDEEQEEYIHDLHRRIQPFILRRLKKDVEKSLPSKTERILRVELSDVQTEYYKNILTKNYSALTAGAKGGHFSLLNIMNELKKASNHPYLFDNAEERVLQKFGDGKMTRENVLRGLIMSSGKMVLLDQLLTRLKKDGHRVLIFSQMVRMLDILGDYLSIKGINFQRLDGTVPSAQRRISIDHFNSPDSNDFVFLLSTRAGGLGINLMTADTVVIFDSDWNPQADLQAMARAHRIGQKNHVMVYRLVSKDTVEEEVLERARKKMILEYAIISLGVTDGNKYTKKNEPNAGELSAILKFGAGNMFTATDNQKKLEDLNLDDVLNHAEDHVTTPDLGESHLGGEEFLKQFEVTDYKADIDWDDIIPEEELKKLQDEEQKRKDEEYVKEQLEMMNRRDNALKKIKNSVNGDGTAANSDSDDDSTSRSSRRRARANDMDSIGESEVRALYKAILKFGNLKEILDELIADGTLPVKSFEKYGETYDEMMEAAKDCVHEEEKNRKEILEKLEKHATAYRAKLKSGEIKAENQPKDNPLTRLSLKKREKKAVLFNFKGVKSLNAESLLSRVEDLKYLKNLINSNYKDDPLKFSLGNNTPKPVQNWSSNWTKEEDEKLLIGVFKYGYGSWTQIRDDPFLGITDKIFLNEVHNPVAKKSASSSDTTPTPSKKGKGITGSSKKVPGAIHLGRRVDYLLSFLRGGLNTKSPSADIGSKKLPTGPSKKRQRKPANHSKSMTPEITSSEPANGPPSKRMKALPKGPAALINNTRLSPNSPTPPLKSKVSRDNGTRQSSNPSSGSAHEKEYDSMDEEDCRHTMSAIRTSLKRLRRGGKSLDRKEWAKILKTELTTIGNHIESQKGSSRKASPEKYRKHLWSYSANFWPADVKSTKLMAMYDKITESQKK
Protein translocase subunit SecA (Escherichia coli (strain K12)), sequence (P10408 whole entry): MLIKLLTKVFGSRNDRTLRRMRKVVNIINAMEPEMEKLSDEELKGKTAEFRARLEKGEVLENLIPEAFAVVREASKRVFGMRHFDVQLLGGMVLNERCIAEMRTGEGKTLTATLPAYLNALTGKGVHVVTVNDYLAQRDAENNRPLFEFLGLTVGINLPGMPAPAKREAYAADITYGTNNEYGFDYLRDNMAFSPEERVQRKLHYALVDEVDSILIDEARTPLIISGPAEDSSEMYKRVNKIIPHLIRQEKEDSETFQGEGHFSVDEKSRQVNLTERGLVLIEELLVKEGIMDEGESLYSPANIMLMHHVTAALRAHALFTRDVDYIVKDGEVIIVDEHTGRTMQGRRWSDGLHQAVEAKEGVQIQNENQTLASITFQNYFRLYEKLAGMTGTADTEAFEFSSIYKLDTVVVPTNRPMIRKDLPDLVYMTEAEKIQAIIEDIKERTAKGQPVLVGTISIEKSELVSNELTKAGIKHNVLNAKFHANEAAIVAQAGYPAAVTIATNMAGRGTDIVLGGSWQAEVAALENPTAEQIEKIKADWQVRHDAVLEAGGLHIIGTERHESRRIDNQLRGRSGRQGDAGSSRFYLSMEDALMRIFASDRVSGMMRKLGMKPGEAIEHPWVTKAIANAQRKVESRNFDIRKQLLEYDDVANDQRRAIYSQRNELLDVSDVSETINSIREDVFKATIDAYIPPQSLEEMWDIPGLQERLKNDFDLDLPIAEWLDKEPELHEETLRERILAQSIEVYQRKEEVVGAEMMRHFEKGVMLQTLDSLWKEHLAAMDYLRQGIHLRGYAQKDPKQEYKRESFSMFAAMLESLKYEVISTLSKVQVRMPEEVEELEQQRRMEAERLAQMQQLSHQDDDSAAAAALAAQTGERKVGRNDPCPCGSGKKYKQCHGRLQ

For `CCN(CC)CCNC(=O)c1ccn(COc2cc(C)cc(C)c2)n1`, the Percent Effect in [1] was -1.61%; in assay [2], 9.33%; in [3], 0.388%; in assay [4], 2.31%; with Trypanosoma cruzi it was -0.197%; in [5], -8.28%. The Percent Effect in [6] is 21.4%; in the assay listed under Homo sapiens, 0.95%; in assay [7] it was 6.35%; in [8], 15.4%; in assay [9], -9.92%.

Take `CCS(=O)(=O)N(C)C1CCN(C(=O)c2cccc(Cl)c2)CC1`: the Percent Effect in [1] was -3.98%; in [2] it was 16.2%; in assay [3], -9.5%; in assay [4], 1.05%; with Trypanosoma cruzi, 4.3%; in [5] it was 11.2%. The Percent Effect is 9.38% in assay [6]; -0.31% in the assay listed under Homo sapiens; 6.93% in assay [7]; 11% in assay [8]; -6.5% in assay [9].

Turning to `CCCS(=O)(=O)N1CCN(c2cc(-n3cnc(C)c3C)nc(C)n2)CC1`, the Percent Effect is -2.71% in [1]; 0% in assay [2]; 2.33% in [3]; -0.358% in assay [4]; -3.25% in the assay on Trypanosoma cruzi; 9.65% in assay [5]. Further, the Percent Effect in assay [6] was 3.16%; in the assay filed under Homo sapiens it was -2.89%; in assay [7], 1.07%; in [8] it was -3.7%; in [9], 2.9%.

`Cc1cnn(CCC(=O)N2CCCC(c3nc(C)no3)C2)c1` (stereo not given): the Percent Effect was -3.87% in assay [1]; 24.3% in assay [2]; -8.95% in [3]; -1.06% in [4]; 5.94% in the assay on Trypanosoma cruzi; -4.41% in assay [5]. In addition, the Percent Effect in assay [6] is 16.9%; in the assay listed under Homo sapiens it was 11.1%; in assay [7], 4.43%; in assay [8], 23.5%; in [9], -10.1%.

`Fc1cccnc1OC[C@@]12CCO[C@@H]1CCN(CC1CCOCC1)C2`: the Percent Effect in assay [1] is -3.83%; in assay [2], 8.11%; in assay [3], -6.9%; in [4], 22.7%; with Trypanosoma cruzi, 4.01%; in [5], -0.744%. In addition, the Percent Effect was 14.3% in assay [6]; 12.2% in the assay listed under Homo sapiens; 6.45% in assay [7]; 13.6% in [8]; -9.09% in assay [9].

Turning to `CC(C)N(C)CCCNC(=O)c1cnc(-c2ccccc2)nc1`, the Percent Effect in assay [1] was -6.93%; in assay [2], 21.6%; in assay [3] it was 1.03%; in [4] it was 23.6%; in the assay on Trypanosoma cruzi it was 6.75%; in assay [5] it was 7.2%. For the same compound, the Percent Effect is 8.67% in assay [6]; -4.42% in the assay filed under Homo sapiens; 4.3% in [7]; 18.5% in [8]; -10.6% in [9].

As for `Cc1ccc(CC(=O)N2Cc3nccn3CC(CN(C)C)C2)cc1` (stereo not given), the Percent Effect is 2.93% in [1]; 11% in [2]; -4.31% in assay [3]; 9.23% in assay [4]; 0.198% in the assay on Trypanosoma cruzi; 5.59% in assay [5]. Besides, the Percent Effect is 15.3% in [6]; 20.1% in the assay listed under Homo sapiens; 8.33% in [7]; 16.1% in assay [8]; -2.84% in assay [9].

As to `Cc1nc(C)n(CC2CCCN(c3ncnc4c3CCC4)C2)n1` (stereo not given), the Percent Effect in [1] is -4.39%; in assay [2], 0%; in assay [3] it was 0.226%; in [4], -3.72%; in the assay on Trypanosoma cruzi, -4.25%; in assay [5], -2.81%. The Percent Effect in assay [6] was -2.88%; in the assay filed under Homo sapiens, 64.3%; in assay [7] it was -2.46%; in assay [8] it was -8.64%; in assay [9], 4.82%.

Regarding `COCCN1C(=O)CC(N2CCN(c3ccc(F)cc3)CC2)C1=O` (stereo not given), the Percent Effect in assay [1] was 0.82%; in assay [2], 10.5%; in assay [3], 2.05%; in [4] it was -7.33%; in the assay with Trypanosoma cruzi, -0.0974%; in [5], -1.18%. Besides, the Percent Effect in assay [6] was 10.3%; in the assay filed under Homo sapiens, 14.5%; in assay [7], -3.19%; in assay [8] it was 5.2%; in assay [9], -4.78%.

In the case of `O=C(Nc1cc(F)ccc1OCC1CCCO1)c1ccccn1` (stereo not given), the Percent Effect in [1] was -2.56%; in [2], 2.6%; in assay [3], 23.7%; in assay [4] it was 12.2%; with Trypanosoma cruzi, 3.04%; in assay [5], 3.16%. In addition, the Percent Effect in assay [6] was 0.242%; in the assay filed under Homo sapiens it was 2.47%; in [7] it was 2.86%; in [8], 9.41%; in assay [9], -15.1%.

The record behind these values is ChEMBL document CHEMBL3988442, “University of Dundee, Small-Polar-MMV Screening Library” (2021).
